Laboratory results as given in PubChem BioAssay AID651965 (National Center for Advancing Translational Sciences (NCATS), 2013).
In all, about 340,000 compounds went through this assay and about 6,400 (1.9%) were called active. Another 4% or so got no clear call; they are omitted. The call rests on the fitted dose curve; in most records, active means well fitted falling curve with a large enough effect; inconclusive means small, poorly fitted or top-dose-only effect; inactive means no such curve, though single readings can be large or run the other way. Only a selection was taken, and actives are over-represented in it overall.

target: ATP-dependent Clp protease proteolytic subunit (Bacillus subtilis (strain 168)) (UniProt P80244); test: qHTS Assay for Activators of ClpP; further: the source files actives as falling curves though it sought activators and does not explain the sign; nearly all actives have a fitted effect of over 65% in size; settings: purified B. subtilis ClpP, FRET peptide cleavage, 20 min; series mostly up to 57.5 µM; activity change, negative = active: at the top concentration
Procedure, shortened: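 ClpP 10 microg/mL final, pH 8 Tris/KCl buffer with BSA, glycerol, Tween-20; compound pinned in; FRET-FV substrate; RT 20 min; Ex320/Em430; ΔFRET vs ADEP 5.8 microM, DMSO, no enzyme.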
Potency means the concentration at half of the fitted maximal effect.

Activity change, negative = active, inactive:
CCOC(=O)c1cnc(COc2ccccc2Cl)[nH]c1=O -13.7%, CCCNC(=O)c1cc2c(c(-c3cccc(-c4ccc(C#N)cc4)c3)n1)[C@@H](CCO)N(C(=O)CC)C2 -7%, COc1ccccc1-c1nnc(-c2ccc(F)cc2)o1 -0.414%, NC(=O)Cc1ccc2c(c1)[nH]c1ccccc12 -19.7%, CN1OC[C@@H]2CN(C(=O)C(C)(C)C)[C@H](c3ccc(-n4ccnc4)cc3)C[C@@H]21 -0.0839%, COCCNc1ncnc2c1c(-c1ccccc1)cn2-c1ccc(C)c(Cl)c1 -8.2%, OCC1OC(n2cnc3c(N4CCCC4)ncnc32)C(O)C1O (stereo not given) 0.893%, COc1ccc(C(=O)OCC(=O)Nc2ccc3[nH]c(=O)[nH]c3c2)c(OC)c1OC -5.3%, CCOC(=O)C1CCCN(C(=O)c2cccc3ccccc23)CC1 (stereo not given) 0.267%, CCOC(=O)C1CCCN(C(=O)c2ccc(N(C)C)cc2)CC1 (stereo not given) 0.928%, CC(C)NC(=O)C1(C)CCCCN1Cc1cccc(C(F)(F)F)c1 (stereo not given) 1.93%, COc1c(C)cc(C(O)c2ncc(-c3cccc(C(F)(F)F)c3)[nH]2)cc1C (stereo not given) -7.79%, Cc1ccccc1CN1C(=O)CSCC1(C)C(=O)Nc1c(C)cccc1C (stereo not given) 3.88%, COC(=O)c1ccc2nc(C3CCCCC3)c(Cc3cccc(F)c3)n2c1 -13.5%, Cc1ccc(CC2(C)C(=O)Nc3ccc(OC(F)(F)F)cc32)cc1 (stereo not given) -1.95%, COc1ccc(-c2nc(=N)sn2-c2ccccc2)cc1 -2.14%, Cc1occc1C(=O)Nc1cccc(S(=O)(=O)N2CCOCC2)c1 1.54%, Cc1ccc(Cn2c(C)c3cnn(CC(=O)NCCN4CCOCC4)c(=O)c3c2C)cc1 -20.6%, Nc1nc(CSc2nnnn2-c2ccccc2)nc(Nc2ccccc2)n1 -2.32%, CCOC(=O)[C@]12CCCC=C1N(CCC1=CCCCC1)C(=O)[C@H](CC(=O)NCCCCc1ccccc1)C2 1.64%, O=C(c1cnn2c1NC(=C1CC1)C=C2C(F)F)N1CCc2ccccc2C1 0.979%, C=CCc1cccc2cc(C(=O)N3CCN(C(=O)OCC)CC3)c(=O)oc12 -12.7%, COCCN(Cc1ccco1)C(=O)Cn1ncc2c([nH]c3ccccc32)c1=O 4.44%, CCc1nc(N2CCN(C(C)=O)CC2)c2c3c(sc2n1)CCCC3 -4.18%, COc1ccc(NC(=O)c2sc(=O)n(Cc3ccc(S(=O)(=O)N(C)C)cc3)c2C)cc1 0.336%, CCCNC(=S)N1CCC(NC(=O)C23CC4CC(CC(C4)C2)C3)CC1 1.09%, CCc1nnc(SCC(=O)Nc2cc(OC)ccc2OC)nc1CC 0.955%, CN(CC(=O)O)C(=O)c1ccccc1 1.88%, COc1cc2nc(Cl)nc(NC3CC3)c2cc1OC -8.73%, CC(=O)Nc1ccc(NC(=O)CN2CCCC(C)C2)c(Cl)c1 (stereo not given) -3.9%, Cc1c(NC(=O)C(C)(C)C)cccc1-c1nc2ccccc2s1 -1.86%, CCCCN1CC(N2CCN(Cc3cccc(C)c3)CC2)CS1(=O)=O (stereo not given) 0.479%, COCCCNC(=O)Cn1cc(C(=O)C2CC2)c2ccccc21 0.52%, CCCCc1c(-c2ccc(Cl)cc2)ncn1CCc1ccccc1OC -1.38%, CCC(C)CN1C(=O)CSCC1(C)C(=O)NCc1ccccc1 (stereo not given) -4.83%, COc1ccc(-c2ccc3[nH]c4c(c3c2)CCN2C[C@H]3[C@H](C)ON(C)[C@H]3C[C@@H]42)cc1 -10.6%, Cc1cccc(C)c1NC(=O)CN1CCN(c2ccc(F)cc2)CC1 -2.54%, C[C@@H]1CN([C@@H](C)CO)C(=O)c2cc(Br)cnc2O[C@H]1CN(C)Cc1ccc(-c2ccccc2)cc1 -0.688%, CCOC(=O)N1CCC(NC(=O)Cc2cn(C)c3ccccc23)CC1 -21%, CCOC(=O)C1=CCC2C(=O)N(Cc3ccccc3)C(=O)C12 (stereo not given) 1.34%, COC(=O)[C@@]12C[C@@H](CC(=O)NCCCCc3ccccc3)C(=O)N(Cc3ccccc3)C1=CCC(C)(C)C2 -1.89%, CCOC(=O)C(=O)C1C(=O)Nc2ccccc21 (stereo not given) -7.79%, Cc1[nH]c2ccccc2c1C(=O)c1cc([C@H](NC(=O)OC(C)(C)C)C(C)C)sc1N -1.88%, Cc1ccccc1S(=O)(=O)NC(=O)C1(C)CCN1C(=O)C1(c2ccccc2)CCCC1 (stereo not given) -0.858%, CC(C)C1CCN(C(=O)C2CCC(=O)N(C3CCCCCC3)C2)CC1 (stereo not given) 1.03%, COc1ccc(-c2ccc(CN3C(CC(C)C)C(=O)N(Cc4cn(CC5CCCCC5)nn4)CCS3(=O)=O)cc2)cn1 (stereo not given) -8.24%, Cc1nccn1-c1ccc(NC(=O)[C@H]2O[C@@H](n3cnc4c(N)ncnc43)[C@H](O)[C@@H]2O)cc1 1.51%, Cc1ccc(C(=O)N/C(=C/C=C/c2ccccc2)C(=O)NCc2ccco2)cc1 -5.07%, CC(=O)N1CCN(c2ccc(NCc3ccc(C(C)C)cc3)cc2)CC1 -2.79%, CCOC1=C2[C@@H](CN(S(=O)(=O)c3ccc(C)cc3)[C@H]2c2ccccc2F)[C@H]2C(=O)N(Cc3ccccc3)C(=O)[C@H]2C1 -5.97%, COc1cccc(NC(=O)C2(C)CCN2C(=O)CCC2CCCC2)c1 (stereo not given) -0.927%, CC(C)C1C(=O)N(Cc2cn(CCC3OCCO3)nn2)CCS(=O)(=O)N1Cc1ccc(-c2ccccc2C(F)(F)F)cc1 (stereo not given) 1.59%, C=CCNC(=O)c1ccc2nc(-c3ccco3)c(-c3ccco3)nc2c1 -8.38%, COc1ccc(C2CC(c3cccs3)=NN2C(=O)COC(=O)c2cc3ccccc3cc2O)cc1OC (stereo not given) -1.29%, O=C(Nc1ccc(F)cc1)C(CCc1ccccc1)N1CCN(CC(=O)N2CCCC2)CC1 (stereo not given) 1.39%, CC1(C(=O)NCc2ccccc2)CSCC(=O)N1CCCn1ccnc1 (stereo not given) -0.215%, CSCCC(C(=O)NC(C)(C)C)n1c(-c2ccccc2)nc2ccccc21 (stereo not given) -7.98%, NS(=O)(=O)c1ccc(CCNC(=O)c2ccc(Cl)c(S(=O)(=O)N3CCCCCC3)c2)cc1 -3.6%, COCCn1nnnc1C(c1ccccc1Cl)N1CCN(c2ccccc2OC)CC1 (stereo not given) 16.9%, Cc1ccc(C)n1-c1nnc(N2CCC(C(=O)NCc3ccc(F)cc3)CC2)s1 10.4%, CCn1cc(/C=C(\NC(=O)c2ccc(C)cc2)C(=O)NCCN2CCOCC2)c2ccccc21 0.383%, COc1cccc2[nH]c(C(=O)NCCc3ccccc3)cc12 4.06%, COc1ccc(Cn2ccnc2SCC(=O)NCc2ccco2)cc1 -2.28%, CC1(C)Cc2cccc(OCC(=O)NCc3ccccc3)c2O1 0.208%, CC(C)CN1CCC1(C)C(=O)Nc1ccc(OC(F)F)cc1 (stereo not given) -0.236%, Cc1ccc(C=O)cc1Cl 0.201%, CC(C)Nc1nc(NCCOc2ccccc2Cl)c2sccc2n1 -4.76%, Cc1ccc(O)c(/C=N/NC(=O)COc2ccc3c(C)cc(=O)oc3c2)c1 3.75%, Cc1cc(OCC(=O)NCC(O)c2ccccc2)c2c(C)c(C)c(=O)oc2c1 (stereo not given) 3.71%, CCN1CCN(c2ccc(/C=C/c3ccnc4ccccc34)cc2)CC1 -1.67%, CCCNC(=O)C1(C)CCCN(C(=O)c2cccc(OC(C)=O)c2C)C1 (stereo not given) -0.0684%, CCCCCCCNc1ccc(/C=C/c2ccnc3ccccc23)cc1 -0.676%, COCCn1c(=NC(=O)c2ccccc2[N+](=O)[O-])sc2cc(S(C)(=O)=O)ccc21 2.07%, COc1ccc(CCNC(=O)CSc2nnc3ccc(-c4ccncc4)nn23)cc1 -2.01%, O=C(CCC1N=C2c3ccccc3N=C(SCc3ccccc3F)N2C1=O)NCCc1ccccc1 (stereo not given) 4.35%, C/C(CC(=O)Nc1ccc(N(C)C)cc1)=N\NC(=O)c1ccccc1F -2.45%

Potency, inactive:
Cc1ccc(N2CC(C(=O)Nc3ccc(N(C)C)cc3)CC2=O)cc1Cl (stereo not given)

Potency, active:
COc1cccc(-c2ccc(C#N)c(SCC(=O)NCCc3ccc(Cl)cc3)n2)c1 35.5 µM, CN(C)Cc1ccc(F)cc1Sc1cc(Cl)ccc1Cl 12.6 µM, CN(O)C(=S)c1ccccc1 11.2 µM, NS(=O)(=O)c1ccc(NC(=O)COC(=O)C2(c3ccc(F)cc3)CCCC2)cc1 28.2 µM, CCC(Oc1ccccc1)C(=O)NCc1cccnc1 (stereo not given) 35.5 µM, COCCNC(=S)N1CCC(NC(=O)C23CC4CC(CC(C4)C2)C3)CC1 28.2 µM, Cc1cc(C(F)(F)F)nn1-c1nc(-c2ccco2)cc(C(F)(F)F)n1 35.5 µM, CCCCn1c(N)c(N(CCC(C)C)C(=O)c2ccc([N+](=O)[O-])o2)c(=O)[nH]c1=O 3.16 µM, CC1=C(C(=O)Nc2cc(C)ccn2)C(c2cnn(C)c2)C2=C(CC(c3ccccc3)CC2=O)N1 (stereo not given) 31.6 µM, O=C(NCc1ccccn1)c1cc2ccccc2oc1=O 31.6 µM, CCN1CCN(C(=O)c2cc3cc4ccc(OC)cc4nc3s2)CC1 25.1 µM, COc1nc(N=C(N)N)nc2c(C)cccc12 3.16 µM, CCc1nc(Nc2ccc3nccnc3c2)c2oc3ccccc3c2n1 28.2 µM, COc1ccc(-n2nnnc2-c2nc3ccccc3s2)cc1 28.2 µM, O=C(CSC1=Nc2ccccc2C2=NC(c3ccccc3)C(=O)N12)NCC1CCCO1 (stereo not given) 17.8 µM, Cn1c(=NC(=O)CSCC(=O)N2CCCCC2)sc2ccccc21 35.5 µM, Cc1cccc(-n2c(N)c(C(=O)N3CCN(C)CC3)sc2=S)c1 17.8 µM, CCOC(=O)N1CCN(C(=O)c2ccc3nc4cc(Cl)ccc4c(=O)n3c2)CC1 3.55 µM
